SKKanGAS inh: SKKanGAS growth inhibition. S. pyogenes SKKanGAS, kanamycin growth, BacTiter-Glo, 6 h. inhibition, % at 7.5 µM. 300,000 compounds, 1.3% hits;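 active means mean replicate score, as percent of positive control median, at least 50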;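 further: strain carries kanamycin resistance gene driven by streptokinase promoter and grows in 40 µg/ml kanamycin; loss of luminescence reflects streptokinase promoter inhibition or plain growth inhibition; 0% = median of DMSO wells and 100% = positive control at its reference dose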
tim23-1 inh: inhibits growth of tim23-1 mutant yeast. S. cerevisiae tim23-1 growth, BacTiter-Glo luminescence, 24 h. inhibition, % at 20 µM. 330,000 compounds, 1.3% hits. AID 463212;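 active means growth inhibition of the mutant yeast at or above 50%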;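 further: temperature-sensitive mutant grown at 25 °C; plate controls were DMSO-treated mutant yeast for no effect and medium wells lacking yeast for full effect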
tim10-1 inh: inhibits growth of tim10-1 mutant yeast; S. cerevisiae tim10-1 ts strain growth, BacTiter-Glo, 24 h; inhibition, % at 20 µM; 330,000 compounds, 2.2% hits;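 active means inhibition of at least 40%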;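 further: mutant grown at 25 °C; 0% = DMSO wells with yeast and 100% = wells holding no yeast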
PfHsp90 yeast 2: reduces growth (ATP signal) of yeast expressing P. falciparum Hsp90; S. cerevisiae expressing PfHsp90, BacTiter-Glo ATP, 48 h; yeast lacking PDR1 and PDR3 efflux regulators; inhibition, % at 9.4 µM; 310,000 compounds, 0.32% hits; AID 504621;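 active means every replicate shows inhibition above about 80%, whatever the replicate mean, limit read from the data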;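 further: 0% = DMSO neutral controls and 100% = 20 µM radicicol positive controls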
TIM10 inh: inhibits growth of TIM10 yeast strain; 330,000 compounds, 1.4% hits; AID 463195; S. cerevisiae TIM10 strain growth, BacTiter-Glo luminescence, 24 h; inhibition, % at 10 µM;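 active means inhibition of 40% or more at the single tested concentration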;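 further: wild-type TIM10 isogenic control strain grown at permissive 25 °C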
NALP3 yeast inh: blocks the NALP3 inflammasome reconstituted in yeast | 330,000 compounds, 0.39% hits | Yeast reconstituted NLRP3/ASC/caspase-1, beta-gal luminescence, 24 h | inhibition, % at 10 µM;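 active means inhibition of 50% or more; inactive means inhibition below 50%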;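 further: plate controls were induced DMSO wells for no effect and uninduced yeast grown without galactose for full effect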
tim10-1 conf: confirmation of tim10-1 mutant yeast growth inhibitors; S. cerevisiae tim10-1 ts strain growth, BacTiter-Glo, 24 h; AID 463213; shares compounds with tim10-1 inh; inhibition, % at 20 µM; 7,400 compounds, 56% hits;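 active means inhibition of yeast growth at or above a set limit in either of two repeat tests at 20 µM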;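 further: tim10-1 mutant grown at permissive 25 °C to find synthetic lethal compounds; 0% = DMSO yeast wells and 100% = medium wells without yeast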
TIM10 conf: TIM10 yeast growth inhibition, confirmed | shares compounds with TIM10 inh | S. cerevisiae tim10 strain growth, BacTiter-Glo luminescence, 24 h | inhibition, % at 10 µM | 4,600 compounds, 63% hits | AID 463215;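 active means inhibition of yeast growth at or above a set limit in either of two replicates at 10 µM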;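 further: this counterscreen used the strain with wild-type TIM10; 0% = yeast with DMSO and 100% = medium wells lacking yeast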
* = called active by the depositor; . = not tested or not shown. Most compounds without a hit are left out; they make up all but 4.5% or so of the library.

SMILES | SKKanGAS inh | tim23-1 inh | tim10-1 inh | PfHsp90 yeast 2 | TIM10 inh | NALP3 yeast inh | tim10-1 conf | TIM10 conf
CC1(C)CC(=O)C2=C(C1)c1c(ccc3ccccc13)NC2c1ccc(C(=O)O)cc1 (centres undefined) | 18 | 28 | 29 | 6 | 17 | 23 | . | .
O=C(N/N=C/c1ccc([N+](=O)[O-])o1)c1cc2ccccc2o1 | 1 | 40 | 59* | 3 | 45* | 11 | 56* | 79*
N#C/C(=C\c1cccc(O)c1)C(=O)N1CCCCC1 | -2 | 46 | 36 | 5 | 25 | 20 | . | .
O=C(Nc1cccc(S(=O)(=O)N2CCCCC2)c1)Nc1ccc(Cl)cc1Cl | 39 | 44 | 44* | -2 | 46* | 20 | 23 | 39*
COc1ccccc1NC(=O)COC(=O)c1ccc([N+](=O)[O-])s1 | 5 | 10 | 70* | . | 82* | 12 | 68* | 89*
O=C(Nc1cccc(C(F)(F)F)c1)c1cccnc1NCCc1ccccc1 | 29 | 40 | 44* | 45 | 43* | 12 | 30* | -5
CC1CCN(C(=S)SCc2nc(N)nc(Nc3ccccc3)n2)CC1 | -3 | 42 | 41* | 12 | 43* | 21 | 19 | 34*
CC1(CC(=O)N/N=C/c2ccc(OCc3ccc(Cl)cc3Cl)cc2)OCCCO1 | 12 | 42 | 63* | 23 | 49* | 14 | 41* | 2
COc1ccc(CCNC(=O)c2coc3ccccc3c2=O)cc1 | -4 | 8 | -12 | 15 | -17 | 20 | . | .
O=C1C(Cl)=C(Nc2ccc(O)cc2)C(=O)c2ccccc21 | 20 | 38 | 49* | -5 | 45* | -9 | 45* | 51*
COc1cc2c(cc1NC(=O)c1ccncc1)oc1ccccc12 | 8 | -14 | 46* | 22 | 42* | 40 | 25 | 47*
CC(=O)Oc1ccc(Cl)cc1/C=C/c1ccc2ccccc2n1 | -7 | 28 | -2 | -48 | 23 | -2 | . | .
O=S(=O)(CCN(CCS(=O)(=O)C(F)(F)F)CC1CCCO1)C(F)(F)F (centres undefined) | 4 | 35 | 50* | -15 | 45* | 18 | 41* | 26
N#Cc1c(Cl)nc(-c2ccncc2)nc1-c1ccccc1 | 2 | 0 | 12 | 4 | -3 | 9 | . | .
CC(=NC1CCCC1)c1c(C)[nH]n(-c2nc3ccccc3s2)c1=O | 7 | 9 | 19 | 9 | 2 | 10 | . | .
O=C(COC(=O)c1ccc([N+](=O)[O-])s1)NCCc1ccccc1 | . | 49 | 50* | -9 | 46* | 23 | 47* | 57*
CCN1CCc2c(OCC(=O)N3N=C(c4cccs4)CC3c3ccc(F)cc3)cccc2C1=O (centres undefined) | 18 | 23 | 21 | 8 | 22 | 6 | . | .
CC(=O)Nc1ccc(NC(=O)C(C)OC(=O)CCc2c[nH]c3ccccc23)cc1 (centres undefined) | -4 | -9 | -9 | -14 | -1 | 18 | . | .
CCCc1cc(C(N)=O)c(NC(=O)c2cc(C)on2)s1 | 3 | 48 | 64* | 16 | 58* | -9 | 54* | 54*
O=C1c2ccccc2-c2nnc(-c3ccc(F)cc3)cc21 | -21 | -3 | -17 | 15 | 6 | 28 | . | .
Nc1nc(C23CC4CC(CC(C4)C2)C3)[nH]c(=O)n1 | -4 | 20 | 11 | -26 | 19 | 14 | . | .
O=C(O)c1ccc(Cl)cc1Nc1nc2cc(Cl)ccc2o1 | 17 | . | . | -10 | . | . | . | .
COc1ccccc1CN(C)C(=O)COC(=O)c1c(C)noc1C | . | 7 | 13 | -15 | 0 | 11 | . | .
COC(=O)CCC(=O)c1oc2ccc(Br)cc2c1N | 2 | 45 | 41* | . | 44* | 12 | 34* | 31*
CC1(C)C[C@H](O)[C@]2(CO)CC[C@]3(C)C(=CCC4[C@@]5(C)CC[C@H](O)C(C)(C)C5CC[C@]43C)[C@@H]2C1 (some centres undefined) | . | -1 | -19 | 35 | -6 | 41 | . | .
SMILES | SKKanGAS inh | tim23-1 inh | tim10-1 inh | PfHsp90 yeast 2 | TIM10 inh | NALP3 yeast inh | tim10-1 conf | TIM10 conf
CCOc1ccc(C(=O)N2CCN(c3cccc(C)c3C)CC2)cc1 | -3 | 43 | 45* | . | 42* | 4 | 33* | 32*
COc1ccccc1N1CCN(C(=O)c2ccc3[nH]c4c(c3c2)CCCC4)CC1 | 7 | 41 | 40 | -9 | 28 | 26 | . | .
CCCCCCn1ccc(=N)cc1 | 0 | 1 | 3 | 11 | -3 | 23 | . | .
COc1cc(OC)c(/C=N/NC(=O)c2ccc(NC(C)=O)cc2)cc1Br | 1 | -38 | -30 | 0 | -7 | -4 | . | .
O=C1CC2(CCN(C(=O)c3cccc(F)c3)CC2)Oc2ccccc21 | -1 | 3 | 9 | -34 | 1 | 10 | . | .
CC(c1nnnn1C(C)(C)C)N(Cc1cccnc1)Cc1ccccc1Cl (centres undefined) | -1 | 31 | 50* | 2 | 42* | 8 | 34* | 32*
Cc1ccc2cccc(NC(=S)NC(=O)c3ccccc3)c2n1 | 20 | 17 | 43* | . | 42* | 11 | 31* | 43*
CCc1ccc2nc(N3CCN(C(=O)C(C)(C)C)CC3)sc2c1 | -3 | 22 | 15 | 19 | -7 | 28 | . | .
CC(C)C(Cl)=NOC(=O)Nc1ccc(F)cc1 | . | . | . | -9 | . | . | . | .
Cn1c(=O)c2nc(-c3ccccc3)oc2c2ccccc21 | 2 | 49 | 55* | . | 59* | 26 | 48* | 68*
COC(=O)C1CCN(C(=O)c2sc3nc(-c4ccccc4)cn3c2C)CC1 | -3 | 40 | 48* | . | 43* | 12 | 38* | 26
C=CCNc1nc(-c2ccccn2)nnc1-c1ccccc1 | 6 | 4 | 49* | 49 | 46* | 3 | 41* | 25
Cn1cccc1/C=C1\CC(C(C)(C)C)C/C(=C\c2cccn2C)C1=O (centres undefined) | 10 | 40 | 45* | . | 41* | 28 | 43* | 42*
COc1cc(C2=NOC(C(=O)N3CCN(c4ccc(F)cc4)CC3)C2)cc(OC)c1OC (centres undefined) | 0 | 41 | 41* | 19 | 46* | 12 | 40* | 40*
Brc1ccc(-c2ccc(CNCc3ccccn3)o2)cc1 | 67* | 11 | 5 | 7 | 69* | 19 | . | 23
CCOC(=O)c1sc2nc(C)cc(C)c2c1N | -8 | 6 | 22 | . | 13 | 7 | . | .

Assay outcomes as filed in PubChem.
